# Experimental data taken from PubChem BioAssay AID492950 (Southern Research Specialized Biocontainment Screening …, 2010).
# Potency and affinity values are given separately. A number with no mark means an inactive call. How the calls were made is not given here.
# Assay: mammalian cell cytotoxicity, dose response, cytotoxicity control (AID 492950)
# Details: cytotoxicity counter-screen; series mostly up to 40 µM; viability: at the top concentration
row,Compound,viability [%]
1,Fc1ccc(Nc2nc(Oc3ccccc3F)nc(N3CCCC3)n2)cc1,72.5
2,O=C(Cc1cc(=O)[nH][nH]1)N/N=C/c1cccc2ccccc12,96
3,O=C(Cc1cc(=O)[nH][nH]1)N/N=C/C=C/c1ccccc1,98.9
4,Cc1ccc(-c2[nH]nc3c2C(c2ccc(OC(=O)N4CCOCC4)cc2)C(C#N)=C(N)O3)cc1 (centres undefined),99.1
5,N#CC1=C(N)Oc2n[nH]c(-c3cccs3)c2C1c1cccs1 (centres undefined),82.8
6,Cc1ccc(C(=O)Oc2ccc([N+](=O)[O-])cc2)cc1S(=O)(=O)N1CCCCCC1,81.1
7,CCC(C)[C@@H](NC(=O)OC(C)(C)C)c1nnc(S(=O)(=O)Cc2cccc(C)c2)o1 (some centres undefined),85.8
8,Cc1cc(-c2[nH]nc3c2C(c2ccsc2)C(C#N)=C(N)O3)c(C)s1 (centres undefined),78.3
9,CC(=O)N1CCC2(CC1)C(C#N)=C(N)Oc1n[nH]c(CSc3ccc(C)cc3)c12,97.3
10,CC(=O)N(C1CC(C)C(C#N)(C#N)C1(C#N)C#N)N(C)C (centres undefined),99.8
11,N#CC1=C(N)Oc2n[nH]c(-c3cccs3)c2C1c1ccsc1 (centres undefined),100
12,Cc1ccc(-c2cc(=O)[nH][nH]2)c(C)c1,87.3
13,Cc1cc(-c2[nH]nc3c2C(c2ccc(Cl)cc2)C(C#N)=C(N)O3)c(C)s1 (centres undefined),91.7
14,CCOC(=O)C/C(C)=N/NC(=O)COc1ccccc1C,89.7
15,CCOc1cc(C2C(C#N)=C(N)Oc3n[nH]c(-c4ccccc4)c32)ccc1O (centres undefined),92.9
16,C/C(=N/NC(=O)Cc1cc(=O)[nH][nH]1)c1ccc([N+](=O)[O-])cc1,93
17,COc1ccc(N(C(=O)COc2cccc(C)c2)S(=O)(=O)c2ccc(C)cc2)cc1,83.8
18,O=C(Cc1cc(=O)[nH][nH]1)N/N=C/C(Cl)=C/c1ccccc1,99.4
19,Cc1ccccc1-c1nc(CN(C)C(C)c2ccon2)c(C)o1 (centres undefined),93.4
20,CCCc1c(-c2ccc(O)cc2)nn(-c2ccc(O)cc2)c1-c1ccc(O)cc1,74.2
21,Cc1ccc(C2C(C#N)=C(N)Oc3n[nH]c(-c4cccs4)c32)cc1 (centres undefined),85.6
22,Cc1ccc(-n2nnc3c(SCC(=O)NCC4CCCO4)ncnc32)cc1 (centres undefined),92.2
23,CCCCCCOC(=O)c1ccc(OC(=O)c2cccnc2)cc1,95.7
24,CCOc1ccccc1C1C(C#N)=C(N)Nc2onc(-c3ccccc3)c21 (centres undefined),75.6
25,CSCCC1C(C#N)=C(N)Oc2n[nH]c(-c3cccs3)c21 (centres undefined),89.6
26,O=C(Cc1cc(=O)[nH][nH]1)N/N=C/c1ccccc1[N+](=O)[O-],92.8
27,Cn1c(O)c(C2=NN(C(=O)CCl)C(c3ccccc3)C2)c(=O)n(C)c1=O (centres undefined),90.6
28,COC(=O)C(C#N)C(c1cccnc1)c1c(C)[nH][nH]c1=O (centres undefined),82.6
29,O=c1cc(-c2ccc(Br)cc2)[nH][nH]1,91.1
